Compounds without any hit were thinned out: in the full panel of roughly 83,000, 20% have a hit.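 Assay: single dose, 48 h. Readout: percent growth (0 = no net growth; negative = cell death). Active: <10.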 The source made the active and inactive calls.
Assays:
Experiment in all cases: NCI-60 one-dose screen, 48 h (100 = growth as untreated, 0 = no growth, -100 = all killed)
Details in all cases: 10 µM unless noted
SK-MEL-2 melanoma = system: SK-MEL-2 melanoma
EKVX NSCLC = system: EKVX NSCLC
SN12C renal = system: SN12C renal
UO-31 renal = system: UO-31 renal
TK-10 renal = system: TK-10 renal
ACHN renal = system: ACHN renal
CAKI-1 renal = system: CAKI-1 renal
A498 renal = system: A498 renal
CCRF-CEM leukemia = system: CCRF-CEM leukemia
MOLT-4 leukemia = system: MOLT-4 leukemia
SR leukemia = system: SR leukemia
RPMI-8226 leukemia = system: RPMI-8226 leukemia
OVCAR-8 ovarian = system: OVCAR-8 ovarian
OVCAR-5 ovarian = system: OVCAR-5 ovarian
OVCAR-4 ovarian = system: OVCAR-4 ovarian
SK-OV-3 ovarian = system: SK-OV-3 ovarian
IGROV1 ovarian = system: IGROV1 ovarian
OVCAR-3 ovarian = system: OVCAR-3 ovarian
HS 578T breast = system: HS 578T breast
NCI/ADR-RES ovarian = system: NCI/ADR-RES ovarian

| Compound | growth (SK-MEL-2 melanoma) | growth (EKVX NSCLC) | growth (SN12C renal) | growth (UO-31 renal) | growth (TK-10 renal) | growth (ACHN renal) | growth (CAKI-1 renal) | growth (A498 renal) | growth (CCRF-CEM leukemia) | growth (MOLT-4 leukemia) | growth (SR leukemia) | growth (RPMI-8226 leukemia) | growth (OVCAR-8 ovarian) | growth (OVCAR-5 ovarian) | growth (OVCAR-4 ovarian) | growth (SK-OV-3 ovarian) | growth (IGROV1 ovarian) | growth (OVCAR-3 ovarian) | growth (HS 578T breast) | growth (NCI/ADR-RES ovarian) |
| --- | --- | --- | --- | --- | --- | --- | --- | --- | --- | --- | --- | --- | --- | --- | --- | --- | --- | --- | --- | --- |
| CCOC(=O)/C=C1\S/C(=N\Nc2cc(=O)[nH]c3ccc(OC)cc23)N(c2ccccc2)C1=O | 106% (inactive) | 106% (inactive) | 96.8% (inactive) | 82.4% (inactive) | 117% (inactive) | 96.8% (inactive) | 88.5% (inactive) | 112% (inactive) | 65.1% (inactive) | 95.4% (inactive) | 50.4% (inactive) | 87.2% (inactive) | 98.7% (inactive) | 106% (inactive) | 82.7% (inactive) | 104% (inactive) | 92.2% (inactive) | 95.8% (inactive) | 103% (inactive) | 104% (inactive) |
| C/C(=N\NC(=O)c1ccc(C(C)(C)C)cc1)c1ccc(O)cc1O | 42.8% (inactive) | 22% (inactive) | 33.7% (inactive) | 16.8% (inactive) | 40.5% (inactive) | 16.5% (inactive) | 17.1% (inactive) | 42.3% (inactive) | 14.5% (inactive) | 18.2% (inactive) | 19.2% (inactive) | 28.5% (inactive) | 22.9% (inactive) | 39.9% (inactive) | 15% (inactive) | 27.7% (inactive) | 23.8% (inactive) | 6.18% (active) | 59.8% (inactive) | 10.3% (inactive) |
| CCNc1nc(-c2ccc(Cl)c(OC)c2)c(-c2ccnc(NCCNS(=O)(=O)c3ccc(Cl)cc3)n2)s1 | -30% (active) | 34.9% (inactive) | 36.1% (inactive) | 40.8% (inactive) | 22.5% (inactive) | 33.7% (inactive) | 30.4% (inactive) | 18.6% (inactive) | 21.4% (inactive) | 11.2% (inactive) | 21.5% (inactive) | 21.4% (inactive) | 37.9% (inactive) | 40.7% (inactive) | 31.8% (inactive) | 1.58% (active) | 39.3% (inactive) | -3.31% (active) | 24.1% (inactive) | 33% (inactive) |
| O=S(=O)(c1ccc(NCSc2nc3ccccc3s2)cc1)c1ccc(NCSc2nc3ccccc3s2)cc1 | 78.8% (inactive) | 101% (inactive) | 95.5% (inactive) | 60.2% (inactive) | 92.6% (inactive) | 102% (inactive) | 95.4% (inactive) | 112% (inactive) | 71.8% (inactive) | 76.9% (inactive) | 83.4% (inactive) | 92.1% (inactive) | 96.8% (inactive) | 107% (inactive) | 117% (inactive) | 71.3% (inactive) | 97% (inactive) | 97.7% (inactive) | 90.6% (inactive) | 102% (inactive) |
| COc1ccc(-c2cc(-c3ccc(Nc4nc(Nc5ccc(Cl)cc5)nc(Nc5ccc(Cl)cc5)n4)cc3)no2)cc1 | 58.1% (inactive) | 76.3% (inactive) | 94% (inactive) | 65.3% (inactive) | 108% (inactive) | 83.6% (inactive) | 83.3% (inactive) | 86.8% (inactive) | 38.9% (inactive) | 9.97% (active) | 2.43% (active) | 12.5% (inactive) | 85.7% (inactive) | 86% (inactive) | 77.4% (inactive) | 127% (inactive) | 63.8% (inactive) | 71.1% (inactive) | 90.2% (inactive) | 81.8% (inactive) |
| CC(C)n1nc(-c2ccc3oc(N)nc3c2)c2c(N)ncnc21 | -19.5% (active) | -27.2% (active) | 3.13% (active) | -20.9% (active) | -30.4% (active) | -14% (active) | 2.4% (active) | -50.4% (active) | 11.7% (inactive) | 6.39% (active) | 9.35% (active) | -6.46% (active) | -17.5% (active) | -9.99% (active) | -32.2% (active) | -32.6% (active) | -27.3% (active) | -6.08% (active) | -35.8% (active) | -20.6% (active) |
| N=C(N)c1ccc(-c2ccc(-c3ccc(Cl)cc3Cl)s2)nc1 | 109% (inactive) | 93.6% (inactive) | 81% (inactive) | 91.3% (inactive) | 122% (inactive) | 74.2% (inactive) | 39.1% (inactive) | 104% (inactive) | 39.1% (inactive) | 13.5% (inactive) | 5.54% (active) | 0.186% (active) | 36.2% (inactive) | 80.2% (inactive) | 98.2% (inactive) | 91.3% (inactive) | 50.6% (inactive) | 64.4% (inactive) | 90.1% (inactive) | 96.7% (inactive) |
| Cc1c(C)c2c(c(C)c1OC(=O)CCC(=O)[O-])CCC(C)(CCCCCCCCCCC[P+](c1ccccc1)(c1ccccc1)c1ccccc1)O2 (stereo not given) | -64.4% (active) | -25.1% (active) | -65.7% (active) | -3.37% (active) | -14.2% (active) | -5.75% (active) | -28.3% (active) | -73.9% (active) | 0.344% (active) | -25.5% (active) | -25.5% (active) | -47.7% (active) | 3.73% (active) | 13.5% (inactive) | -1.74% (active) | -27% (active) | -13.1% (active) | -76.4% (active) | -15% (active) | 74.3% (inactive) |
| CCN1C(=O)N(CC)C2C1NN=c1s/c(=C3\C(=O)N(C)c4ccccc43)c(=O)n12 (stereo not given) | 60.3% (inactive) | 57.8% (inactive) | 36.9% (inactive) | 43.6% (inactive) | 69.8% (inactive) | 40.9% (inactive) | 42.2% (inactive) | -26.9% (active) | 30.8% (inactive) | 45.1% (inactive) | 19.3% (inactive) | 62.1% (inactive) | 37.6% (inactive) | 48.9% (inactive) | 52% (inactive) | 72.5% (inactive) | 37.4% (inactive) | -14.1% (active) | 14.2% (inactive) | 9.37% (active) |
| CCN(CC)CCCNc1cc(OC)cc2cccnc12 | 109% (inactive) | 107% (inactive) | 97.7% (inactive) | 91.6% (inactive) | 109% (inactive) | 110% (inactive) | 103% (inactive) | 81.5% (inactive) | 114% (inactive) | 104% (inactive) | 100% (inactive) | 97.4% (inactive) | 101% (inactive) | 117% (inactive) | 51.4% (inactive) | 112% (inactive) | 106% (inactive) | 79.2% (inactive) | 109% (inactive) | 108% (inactive) |
| CCCn1cnc2c(c1=N)C(c1ccc(Cl)cc1)c1sc3c(F)cccc3c1O2 (stereo not given) | 103% (inactive) | 80% (inactive) | 69.3% (inactive) | 50.5% (inactive) | 102% (inactive) | 84.1% (inactive) | 70.6% (inactive) | 94.7% (inactive) | 64.4% (inactive) | 56.7% (inactive) | 24.7% (inactive) | 29.6% (inactive) | 86.4% (inactive) | 81.6% (inactive) | 66.2% (inactive) | 102% (inactive) | 59.5% (inactive) | 81.4% (inactive) | 91.2% (inactive) | 80.7% (inactive) |
| Cc1c2ccncc2c(C)c2c1c1ccccc1n2CCCCCC(=O)O | 92.4% (inactive) | 90.3% (inactive) | 94.2% (inactive) | 56.7% (inactive) | 128% (inactive) | 82.9% (inactive) | 91.1% (inactive) | 52.8% (inactive) | 94.1% (inactive) | 74.8% (inactive) | 65.1% (inactive) | 86.3% (inactive) | 79.5% (inactive) | 109% (inactive) | 94.3% (inactive) | 95.6% (inactive) | 76.9% (inactive) | 93.1% (inactive) | 88.5% (inactive) | 80.1% (inactive) |
| COc1cc(/C=C2\C(=O)N(CCOc3cc(O)c4c(=O)cc(-c5ccccc5)oc4c3)c3ccccc32)cc(OC)c1O | 74.1% (inactive) | 83.2% (inactive) | 65.9% (inactive) | 63.5% (inactive) | 109% (inactive) | 66.9% (inactive) | 59.3% (inactive) | 127% (inactive) | 49.6% (inactive) | 51.8% (inactive) | 39% (inactive) | 84.1% (inactive) | 69.9% (inactive) | 103% (inactive) | 82.3% (inactive) | 92.2% (inactive) | 74.4% (inactive) | 55% (inactive) | 45.5% (inactive) | 47.5% (inactive) |
| CNC(=O)c1cc(Oc2ccc3nc(NC(=O)c4cc(C(F)(F)F)cc(C(F)(F)F)c4)sc3c2)ccn1 | -18.5% (active) | 23.3% (inactive) | 10.5% (inactive) | 6.1% (active) | 16.6% (inactive) | 14.9% (inactive) | 11% (inactive) | -11.4% (active) | 16.8% (inactive) | 8.03% (active) | 12.5% (inactive) | 9.36% (active) | 20.8% (inactive) | 51.6% (inactive) | 15.8% (inactive) | -2.45% (active) | 30.9% (inactive) | 12% (inactive) | 32.1% (inactive) | 12.9% (inactive) |
| CC1=NN(c2cccc(Cl)c2)C(=O)/C1=C\C=C\c1ccccc1 | 74.6% (inactive) | 87.1% (inactive) | 0.408% (active) | 69.7% (inactive) | 44.8% (inactive) | -51.3% (active) | 52.2% (inactive) | 110% (inactive) | 2.35% (active) | 28.4% (inactive) | 10.6% (inactive) | 15.4% (inactive) | 0.373% (active) | 144% (inactive) | -10.4% (active) | 39.4% (inactive) | 45.5% (inactive) | 104% (inactive) | 133% (inactive) | -17.5% (active) |
